Experimental data taken from PubChem BioAssay (Tox21).
Records with an inconclusive call do not appear. The source made the active and inactive calls. The call rests on the fitted dose curve; in most records, active means well fitted inhibition curve with a large enough effect in the repeat runs; inconclusive means weak or mixed curves; inactive means no such curve, though single readings can be large or run the other way.

These compounds were tested against Cytochrome P450 3A4 (Homo sapiens) (UniProt P08684) (assay: Cytochrome P450 Family 3 Subfamily A Member 4 (CYP3A4) small molecule antagonists: luciferase reporter qHTS assay (AID 1671201; further: nearly all actives have a fitted effect of over 50% in size)). Settings: P450-Glo CYP3A4 enzyme, luciferin luminescence, 1 h; series mostly up to 115 µM; activity change, negative = inhibition: at the top concentration.
Description: National Center for Advancing Translational Sciences [NCATS]
U.S. Environmental Protection Agency [EPA]
National Institutes of Environmental Health Sciences [NIEHS]
National Toxicology Program [NTP]
U.S. Food and Drug Administration [FDA]
Cytochrome P450 (CYP) enzymes are membrane-bound hemeproteins that play a key role in metabolism of drugs and xenobiotics. Evaluation of the effect of chemicals on CYP isozymes is useful to minimize the adverse drug reactions and toxicities in drug development process. Tox21 chemicals were tested for their effect on CYP enzyme activities by using P450-Glo (TM) screening systems (Promega Corporation, Madison, WI). These systems provide a luminescent method containing proluciferin substrates and are converted to luciferin products by CYP isozymes. The luciferin products formed are detected with a luciferin detection reagent, and the amount of light produced is proportional to CYP activity. P450-Glo (TM) CYP3A4 screening system (Catalog. No. V9910) was used to detect the compounds that interfere in CYP3A4 activity. The positive control compound used for CYP3A4 assay is ketoconazole (Sigma-Aldrich, St. Louis, MO).
Tox21 Assay Protocol Summary:
Two ul of enzyme-substrate mix was dispensed into medium binding white/solid 1536-well plates (Greiner Bio-One North America Inc., Monroe, NC) using a BioRaptr Flying Reagent Dispenser (FRD, Beckman Coulter, Brea, CA). Compounds dissolved in DMSO and positive control (ketoconazole) were transferred to the assay plates at 23 nl using a Pintool station (Wako, San Diego, CA). The assay plates were incubated at room temperature for 10 min. Then 2 ul of NADPH regeneration solution was added to each well of the assay plates using an FRD and incubated at room temperature for 1 h. The reaction was stopped by adding 4 ul of detection reagent using an FRD and after 20 min incubation at room temperature the luminescence signal was measured using a ViewLux plate reader (Perkin Elmer, Shelton, CT). Data were expressed as relative luminescence units.
On the % scale 0 is the no-effect control and ±100 the full control effect.

Sequence of Cytochrome P450 3A4 (Homo sapiens) (P08684 whole entry, looked up): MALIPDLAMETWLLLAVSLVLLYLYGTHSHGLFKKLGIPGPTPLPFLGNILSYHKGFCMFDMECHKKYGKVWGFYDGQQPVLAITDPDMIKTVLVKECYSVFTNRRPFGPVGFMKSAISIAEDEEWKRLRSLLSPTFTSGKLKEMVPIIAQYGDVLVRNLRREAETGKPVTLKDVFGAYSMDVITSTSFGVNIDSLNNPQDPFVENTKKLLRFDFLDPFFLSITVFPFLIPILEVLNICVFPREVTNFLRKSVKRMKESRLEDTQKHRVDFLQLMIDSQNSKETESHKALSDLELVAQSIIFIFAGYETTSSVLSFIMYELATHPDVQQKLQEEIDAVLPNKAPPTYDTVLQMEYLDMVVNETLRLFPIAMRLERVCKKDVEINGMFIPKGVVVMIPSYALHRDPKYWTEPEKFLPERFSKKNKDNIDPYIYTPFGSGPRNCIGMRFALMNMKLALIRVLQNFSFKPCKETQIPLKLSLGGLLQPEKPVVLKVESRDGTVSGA

Row | SMILES | activity change, negative = inhibition
1 | CCCCCCCCCCCCN(CCCCCCCCCCCC)CCCCCCCCCCCC | 6.34% (inactive)
2 | O=S(O)CO | 2.22% (inactive)
3 | CC(C[N+](C)(C)C)OC(N)=O (stereo not given) | 9.31% [at 52.9 µM] (inactive)
4 | CC(NC(CCc1ccccc1)C(=O)O)C(=O)N1C(=O)N(C)CC1C(=O)O (stereo not given) | 14.8% [at 52.9 µM] (inactive)
5 | CC1(C)C(O)C(C)(C)C1O (stereo not given) | 6.63% (inactive)
6 | COC(=O)NN | 1.67% (inactive)
7 | CC(C(=O)O)c1ccc(CC2CCCC2=O)cc1 (stereo not given) | 3.65% [at 52.9 µM] (inactive)
8 | CC(=O)Nc1c(I)cc(I)c(C(=O)O)c1I | 42.2% [at 52.9 µM] (inactive)
9 | C[C@](N)(Cc1ccc(O)cc1)C(=O)O | -20.3% [at 10.5 µM] (inactive)
10 | CN1CC(=O)NC1=N | 9.65% [at 52.9 µM] (inactive)
11 | CCCCCCOC(=O)CCCCC(=O)OCCCCCC | 4.6% (inactive)
12 | CCOc1ccc(C(=O)OCCN(CC)CC)cc1 | 6.16% [at 52.9 µM] (inactive)
13 | CCC(C)S (stereo not given) | 2.72% [at 4.07 µM] (inactive)
14 | Cc1cccc(C)c1NC(=O)C(C)N (stereo not given) | -28.2% [at 52.9 µM] (inactive)
15 | CS(=O)(=O)O | 8.89% (inactive)
16 | CCCCNC(=O)NCCCC | -7.56% (inactive)
17 | CC(C)CCCC(C)N (stereo not given) | 15.4% [at 52.9 µM] (inactive)
18 | CCSC(=O)N(CC(C)C)CC(C)C | 8.2% (inactive)
19 | Cc1[nH]c(=O)c(C#N)cc1-c1ccc2nccn2c1 | 2.37% [at 52.9 µM] (inactive)
20 | O=C1NC(=O)[C@@]2(CCOc3ccc(F)cc32)N1 | 6.75% [at 52.9 µM] (inactive)

Row | SMILES | activity change, negative = inhibition
21 | CC(C)NC(=O)NC(C)C | 4.79% (inactive)
22 | CCCCCCCCCCCCCC=O | -19.9% [at 10.5 µM] (inactive)
23 | CC/C=C\CC/C=C/CO | 10.4% (inactive)
24 | O=Cc1cccc([N+](=O)[O-])c1 | -0.772% (inactive)
25 | OC1CCCCC1c1ccccc1 (stereo not given) | -0.431% (inactive)
26 | CCCCCOC(=O)CCCCC | 8.2% (inactive)
27 | N=C(N)c1ccccc1 | 1.47% (inactive)
28 | NS(=O)(=O)c1ccccc1Cl | 11.2% (inactive)
29 | CCCCC(CC)COC(=O)c1ccccc1O (stereo not given) | 8.89% [at 52.9 µM] (inactive)
30 | CC(=O)OCC(=O)[C@@]1(O)CC[C@H]2[C@@H]3CCC4=CC(=O)CC[C@]4(C)[C@H]3C(=O)C[C@@]21C | -8.65% [at 52.9 µM] (inactive)
31 | CCC(=O)OC(C)c1ccccc1 (stereo not given) | 7.88% (inactive)
32 | CCCCCCCCCCCCCCCCC | 10.5% (inactive)
33 | CC(C)=CCCC(C)CC(=O)O (stereo not given) | 17.1% (inactive)
34 | Nc1nc2c(ncn2COC(CO)CO)c(=O)[nH]1 | 14.9% [at 52.9 µM] (inactive)
35 | CN1N=C(C(N)=O)CCC1=O | 0.477% [at 52.9 µM] (inactive)
36 | c1ccc(CC2=NCCN2)cc1 | -19.5% [at 52.9 µM] (inactive)
37 | CC(C)(C)c1ccc(O)c(O)c1 | -8.45% (inactive)
38 | CCN1CCC[C@H]1CNC(=O)c1c(O)c(Cl)cc(Cl)c1OC | -18.2% [at 52.9 µM] (inactive)
39 | CCc1cccc2c(CCO)c[nH]c12 | -3.8% [at 52.9 µM] (inactive)
40 | CC(C)CNCC(C)C | 4.96% (inactive)
